In the supplement of paper PMC4709259:
Structures can show the parent of a compound that is named as a salt. ± gives the standard deviation.

Key:
[1] = system: Jurkat; experiment: mean cell size (FSC-A) relative to DMSO control (fraction of control); higher = larger cells; conditions: 48 h
Outline: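 Jurkat cells at 600 cells/µl were incubated for 1 h and then treated for 48h with the Enzo Screen-Well FDA Approved Drug Library v2.0 at 25µM, with DMSO at 0.9% (v/v) final. Compounds that reduced counts below 20% of controls were retested in 10-fold dilutions down to 25nM. Cell count and mean cell size, taken as forward scatter area, were measured by flow cytometry relative to solvent-only controls. Each plate carried 6-12 controls, and values are means of 3 biological replicates.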

[2] = system: Jurkat; experiment: cell count relative to DMSO control (fraction of control); higher = more cells (less growth inhibition); conditions: 48 h

SMILES: CO[C@H]1/C=C/O[C@@]2(C)Oc3c(C)c(O)c4c(O)c(c(/C=N/N5CCN(C6CCCC6)CC5)c(O)c4c3C2=O)NC(=O)/C(C)=C\C=C\[C@H](C)[C@H](O)[C@@H](C)[C@@H](O)[C@@H](C)[C@H](OC(C)=O)[C@@H]1C [Rifapentine] (concentration: 25 µM)
- mean cell size [1]: 0.887 ± 0.025
- cell count [2]: 0.275 ± 0.088

SMILES: NS(=O)(=O)Cc1noc2ccccc12 [Zonisamide] (concentration: 25 µM)
- mean cell size [1]: 1 ± 0.05
- cell count [2]: 0.561 ± 0.25

SMILES: O=C1c2cccc3c2[C@H](CCC3)CN1[C@@H]1CN2CCC1CC2 [Palonosetron·HCl] (concentration: 25 µM)
- mean cell size [1]: 1.07 ± 0.033
- cell count [2]: 0.721 ± 0.022

SMILES: CO[C@@]12[C@H](COC(N)=O)C3=C(C(=O)C(C)=C(N)C3=O)N1C[C@@H]1N[C@@H]12 [Mitomycin C] (concentration: 2.5 µM)
- mean cell size [1]: 1.22 ± 0.059
- cell count [2]: 0.257 ± 0.048

SMILES: O=C1NC(c2ccccc2)(c2ccccc2)C(=O)N1COP(=O)(O)O [Fosphenytoin·Na Pentahydrate] (concentration: 25 µM)
- mean cell size [1]: 0.887 ± 0.058
- cell count [2]: 0.498 ± 0.074

SMILES: CNCCCC1c2ccccc2C=Cc2ccccc21 [Protriptyline·HCl] (concentration: 25 µM)
- mean cell size [1]: 1.05 ± 0.019
- cell count [2]: 0.821 ± 0.056

SMILES: CCn1cc(C(=O)O)c(=O)c2cc(F)c(N3CCNCC3)cc21 [Norfloxacin] (concentration: 25 µM)
- mean cell size [1]: 0.9213 ± 0.0047
- cell count [2]: 0.982 ± 0.014

SMILES: CN1C(=O)CC(C)(c2ccccc2)C1=O (stereo not drawn) [Methsuximide] (concentration: 25 µM)
- mean cell size [1]: 1.03 ± 0.03
- cell count [2]: 0.752 ± 0.068

SMILES: CS(=O)(=O)OCCCCOS(C)(=O)=O [Busulfan] (concentration: 25 µM)
- mean cell size [1]: 1.03 ± 0.016
- cell count [2]: 0.343 ± 0.046
